A short description of experiment [1]: qHTS profiling for inhibitors of Plasmodium falciparum (3D7) proliferation (AID 743322).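 Further: infected erythrocytes exposed to compound for 72 h before lysis; 100% = DMSO vehicle wells and 0% = 0.29 µM artemisinin.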 Particulars: P. falciparum 3D7 proliferation; at 28.7 µM (top of the series). The method, boiled down: (§1)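 Erythrocytes infected with P. falciparum (0.3% parasitemia, 2.5% hematocrit) incubated with compounds 72 h at 37 C, 5% CO2. Lysis with saponin/Triton buffer containing SYBR Green I, overnight at room temperature in the dark; DNA fluorescence (485/535 nm) normalised to 0.29 uM artemisinin and DMSO.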

A short description of experiment [2]: qHTS profiling for inhibitors of Plasmodium falciparum (DD2) proliferation (AID 743323). Particulars: lower = more inhibition; at 28.7 µM (top of the series). The method, boiled down: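 Parasite DNA quantified by SYBR Green fluorescence (ex 485, em 535 nm) after saponin/Triton lysis and overnight dark incubation. Cultures: 0.3% parasitemia, 2.5% hematocrit, 72 h, 37 C; data scaled between DMSO and 0.29 uM artemisinin.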
A general note: In qHTS, concentration-response curves come from the screen itself.

Experiment [3] in a line: qHTS profiling for inhibitors of Plasmodium falciparum (HB3) proliferation (AID 743324; active means well fitted curve in the direction sought with a large enough effect; an effect the other way counts as inactive or inconclusive;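 further: 100% = DMSO vehicle wells and 0% = artemisinin-treated control wells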). Particulars: Plasmodium falciparum HB3 blood-stage proliferation; at 28.7 µM (top of the series). The method, boiled down:
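P. falciparum HB3 grown in erythrocytes (0.3% parasitemia, 2.5% hematocrit final) with compound for 72 h at 37 C, 5% CO2. Parasite DNA detected by SYBR Green after saponin/triton lysis overnight; normalized to 0.29 uM artemisinin and DMSO.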

Experiment [4] is described as follows: qHTS profiling of the MIPE4 collection as inhibitors of Plasmodium falciparum (3D7) proliferation (AID 743344).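 Further: scaled between DMSO vehicle wells and 0.29 µM artemisinin as full inhibition.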 Particulars: P. falciparum 3D7 in erythrocytes, SYBR Green DNA fluorescence, 72 h; at 28.5 µM (top of the series). The method, boiled down:
as §1

A short description of experiment [5]: qHTS profiling of the MIPE4 collection as inhibitors of Plasmodium falciparum (DD2) proliferation (AID 743345). Particulars: P. falciparum Dd2 in erythrocytes, SYBR Green DNA, 72 h; at 28.5 µM (top of the series). In outline: as §1
Experiment [6] in a line: qHTS profiling of the MIPE4 collection as inhibitors of Plasmodium falciparum (DD2) proliferation (Rep 2) (AID 743346). Particulars: P. falciparum Dd2 in erythrocytes, SYBR Green DNA, 72 h; at 28.5 µM (top of the series). In outline:
as §1

Experiment [7] is described as follows: qHTS profiling of the MIPE4 collection as inhibitors of Plasmodium falciparum (HB3) proliferation (AID 743347).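 Further: plate controls were DMSO vehicle wells for no effect and artemisinin wells for full effect.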 Particulars: P. falciparum HB3 in erythrocytes, SYBR Green DNA, 72 h; at 28.5 µM (top of the series). In outline: as §1
Experiment [8] is described as follows: qHTS Assay for Identifying Gametocytocidal Compounds (AID 743244; active means well fitted curve in the direction sought with a large enough effect; an effect the other way counts as inactive or inconclusive;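 further: on the % scale 0 is the no-effect control and ±100 the full control effect; actives lower the fluorescent signal which means gametocytes are killed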). Particulars: P. falciparum 3D7 stage III-V gametocytes, alamarBlue, 72 h; stronger effect = lower value. In outline:
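A resazurin-based viability read-out was applied to mature P. falciparum gametocytes: 72 h compound treatment, then 24 h dye incubation, with falling fluorescence signalling gametocytocidal effect.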

Experiment [9] addresses Cytochrome P450 2C9 (Homo sapiens) (UniProt P11712). Briefly: qHTS Assay for Inhibitors and Substrates of Cytochrome P450 2C9 (AID 883; active means well fitted curve in the direction sought with a large enough effect; an effect the other way counts as inactive or inconclusive; further: nearly all actives have a fitted effect of over 60% in size; further: potency means the concentration at half of the fitted maximal effect). In outline: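 Luminescent read-out of deoxyluciferin hydroxylation, normalized to 57uM sulphaphenazole (AC100). Reaction: 10nM enzyme, 100uM Luciferin-H (equal to KM), 25mM KPO4, 10 min compound preincubation, then 60 min with NADPH regeneration, both at 37C.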

For experiment [10], the target named is Cytochrome P450 3A4 (Homo sapiens) (UniProt P08684). Briefly: qHTS Assay for Inhibitors and Substrates of Cytochrome P450 3A4 (AID 884; active means well fitted curve in the direction sought with a large enough effect; an effect the other way counts as inactive or inconclusive; further: potency means the concentration at half of the fitted maximal effect; nearly all actives have a fitted effect of over 50% in size). In outline:
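20 nM human CYP3A4 with 25 uM Luciferin-PPXE (at KM) in 200 mM KPO4, preincubated 10 min with compound; NADPH regeneration started a 60 min RT reaction. Luciferin detected by luminescence, normalized to 57 uM ketoconazole as full inhibition.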

The target is the same in experiment [11]. Briefly: qHTS Assay for Activators of Cytochrome P450 3A4 (AID 885; active means well fitted curve in the direction sought with a large enough effect; an effect the other way counts as inactive or inconclusive; further: nearly all actives have a fitted effect of over 65% in size). In outline: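 Signal was normalized against complete inhibition by 57 uM ketoconazole. The reaction used 20nM CYP3A4 with 25uM Luciferin-PPXE, 10-min compound preincubation and a 60-min NADPH-supported step at RT.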

Records with an inconclusive call do not appear. Active and inactive are the calls of the source. Unless noted, how the calls were made is not given here.

Cytochrome P450 2C9 (Homo sapiens), sequence (P11712 whole entry, looked up): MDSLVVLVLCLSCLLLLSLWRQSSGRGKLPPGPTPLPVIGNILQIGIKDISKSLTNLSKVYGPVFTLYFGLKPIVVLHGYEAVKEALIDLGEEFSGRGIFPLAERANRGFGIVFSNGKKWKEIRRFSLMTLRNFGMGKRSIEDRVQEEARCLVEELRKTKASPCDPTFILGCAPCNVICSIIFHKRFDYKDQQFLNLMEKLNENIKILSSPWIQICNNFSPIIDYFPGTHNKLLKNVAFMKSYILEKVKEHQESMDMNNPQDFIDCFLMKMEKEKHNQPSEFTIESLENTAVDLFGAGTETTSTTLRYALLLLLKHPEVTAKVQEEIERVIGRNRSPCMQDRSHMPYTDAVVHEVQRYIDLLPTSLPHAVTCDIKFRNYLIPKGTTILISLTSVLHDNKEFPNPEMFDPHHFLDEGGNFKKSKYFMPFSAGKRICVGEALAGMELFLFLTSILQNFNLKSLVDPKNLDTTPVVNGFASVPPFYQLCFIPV
Cytochrome P450 3A4 (Homo sapiens), sequence (P08684 whole entry, looked up): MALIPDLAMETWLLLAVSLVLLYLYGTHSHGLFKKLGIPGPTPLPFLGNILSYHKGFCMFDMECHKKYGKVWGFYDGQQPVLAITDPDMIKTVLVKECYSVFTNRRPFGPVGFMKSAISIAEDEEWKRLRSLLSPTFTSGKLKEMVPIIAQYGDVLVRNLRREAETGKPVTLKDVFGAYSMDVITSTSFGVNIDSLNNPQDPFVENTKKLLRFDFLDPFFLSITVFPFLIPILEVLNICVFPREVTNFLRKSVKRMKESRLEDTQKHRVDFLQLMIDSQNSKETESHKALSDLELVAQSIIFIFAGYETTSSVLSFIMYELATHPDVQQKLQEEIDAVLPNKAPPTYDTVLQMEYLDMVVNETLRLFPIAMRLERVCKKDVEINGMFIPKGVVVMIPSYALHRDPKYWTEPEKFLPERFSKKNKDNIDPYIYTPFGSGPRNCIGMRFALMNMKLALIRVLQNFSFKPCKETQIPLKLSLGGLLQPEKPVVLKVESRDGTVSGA

Regarding `CCCC[C@@H]1C[C@@H](C(=O)NC([C@H](C)Cl)[C@H]2O[C@H](S)[C@H](O)[C@@H](O)[C@@H]2O)N(C)C1` (stereo partly drawn), the remaining parasite growth % (stronger effect = lower value) in experiment [1] came out at 39%. The activity, percent of control in [2] turned out to be 33.1%. For the same compound, in experiment [3], the remaining proliferation (% of control), lower = more inhibition was 31.5%. For the same compound, the parasite growth, % of DMSO control in experiment [4] is 29.2%. Also, in experiment [5], the parasite growth remaining, % of DMSO control (lower = more inhibition) was 38%. Further, in experiment [6], the parasite growth, % of control (lower = inhibition) is 28%. For the same compound, in experiment [7], the growth, % of control was 52.4%.

As for `O=C([C@H](Cc1ccc(O[S+](=O)([O-])c2cccc3cccnc23)cc1)N[S+](=O)([O-])c1ccccn1)N1CCN(c2ccccc2)CC1`, in [1], the remaining parasite growth % (stronger effect = lower value) is -1.21%. For the same compound, the activity, percent of control in experiment [2] worked out at 2.43%. In addition, the remaining proliferation (% of control), lower = more inhibition in experiment [3] was -0.011%.

With `C[C@H]1Cc2c([nH]c3cc(Cl)c(F)cc23)[C@@]2(N1)C(=O)Nc1ccc(Cl)cc12`, in experiment [1], the remaining parasite growth % (stronger effect = lower value) is -1.02%. For the same compound, in [2], the activity, percent of control was -0.226%. Besides, the remaining proliferation (% of control), lower = more inhibition in experiment [3] stood at 0.369%. This compound showed a parasite growth, % of DMSO control in [4] of 5.02%. Also, in experiment [5], the parasite growth remaining, % of DMSO control (lower = more inhibition) was 6.27%. Also, the parasite growth, % of control (lower = inhibition) in [6] was found to be 33.6%. This compound gave a growth, % of control in experiment [7] of 7.99%.

For the compound `C/C=C/C1=C(C(=O)O)N2C(=O)[C@@H](NC(=O)[C@H](N)c3ccc(O)cc3)[C@H]2SC1`, in experiment [8], the max response is 9.08% (inactive).

As to `C[C@@H]1Cc2c([nH]c3cc(Cl)c(F)cc23)[C@]2(N1)C(=O)Nc1ccc(Cl)cc12`, the remaining parasite growth % (stronger effect = lower value) in experiment [1] was -0.966%. For the same compound, the activity, percent of control in [2] came to 0.0887%. In addition, the remaining proliferation (% of control), lower = more inhibition in [3] was -0.181%.

Regarding `O=C([C@H](Cc1ccc(O[S+](=O)([O-])c2ccccn2)cc1)N[S+](=O)([O-])c1cccnc1)N1CCN(c2ccccc2)CC1`, in experiment [1], the remaining parasite growth % (stronger effect = lower value) worked out at 17.8%. The activity, percent of control in experiment [2] stood at 17.9%. The remaining proliferation (% of control), lower = more inhibition in [3] was 2.38%.

Consider `CC(C)(C)OC(=O)N[C@@H](Cc1ccc(O[S+](=O)([O-])c2ccccn2)cc1)C(=O)N1CCN(c2ccccc2)CC1`, for which the remaining parasite growth % (stronger effect = lower value) in experiment [1] stood at 5.22%. The activity, percent of control in experiment [2] is 11.4%. Also, the remaining proliferation (% of control), lower = more inhibition in experiment [3] worked out at 2.38%.

As to `O=CN(O)CCCP(=O)(O)O`, the remaining parasite growth % (stronger effect = lower value) in experiment [1] stood at 11.2%. For the same compound, in experiment [2], the activity, percent of control was 11.8%. In addition, in experiment [3], the remaining proliferation (% of control), lower = more inhibition is 14.2%. In experiment [4], this compound showed a parasite growth, % of DMSO control of 14.4%. The compound further returned a parasite growth remaining, % of DMSO control (lower = more inhibition) in experiment [5] of 19.9%. Besides, the parasite growth, % of control (lower = inhibition) in [6] amounted to 17.4%. The compound also returned a growth, % of control in experiment [7] of 9.42%.

Turning to `O=C(O)[C@H]1/C(=C/CO)O[C@@H]2CC(=O)N21`, the max response in experiment [8] is 8.98% (inactive).

On to `COc1ccc(OC[C@@H](CO)OC)cc1`, for which, in experiment [9], the Potency entry is “inactive”.

`CC(=O)NCC1CN(c2ccc(N3CCOCC3)c(F)c2)C(=O)O1` (stereo not drawn) came in with a parasite growth, % of DMSO control in experiment [4] of 91.2%. The same compound registered a parasite growth remaining, % of DMSO control (lower = more inhibition) in experiment [5] of 94.2%. The compound also gave a parasite growth, % of control (lower = inhibition) in experiment [6] of 75.9%. In experiment [7], the growth, % of control is 99%.

For the compound `C/C(CCN1CCCCc2nc(C)c(C)cc21)=N\O[C@@H](C)c1cc(-c2c(C)cc(C)cc2C)no1`, the Potency was 2.51 µM (active) in [9] and 3.98 µM (active) in experiment [10]. Also, the activity change, positive = activation in experiment [11] is -65.9% [at 11.4 µM] (inactive).
